High-throughput results (PubChem BioAssay)
USP8 inh: inhibitors of human USP8 deubiquitinase | Ubiquitin carboxyl-terminal hydrolase 8 (Homo sapiens), P40818 | purified USP8, Ub-rhodamine cleavage fluorescence, 30 min | 47,000 tested, 4.2% active | inhibition, % at 20 µM
USP17 inh: inhibitors of human USP17 deubiquitinase; AID 1645855, 2021; 47,000 tested, 6.5% active; inhibition, % at 50 µM; Ubiquitin carboxyl-terminal hydrolase 17-like protein 5 (Homo sapiens), A8MUK1; purified USP17, Ub-rhodamine cleavage fluorescence, 3 h
Target sequence (A8MUK1 whole entry, looked up): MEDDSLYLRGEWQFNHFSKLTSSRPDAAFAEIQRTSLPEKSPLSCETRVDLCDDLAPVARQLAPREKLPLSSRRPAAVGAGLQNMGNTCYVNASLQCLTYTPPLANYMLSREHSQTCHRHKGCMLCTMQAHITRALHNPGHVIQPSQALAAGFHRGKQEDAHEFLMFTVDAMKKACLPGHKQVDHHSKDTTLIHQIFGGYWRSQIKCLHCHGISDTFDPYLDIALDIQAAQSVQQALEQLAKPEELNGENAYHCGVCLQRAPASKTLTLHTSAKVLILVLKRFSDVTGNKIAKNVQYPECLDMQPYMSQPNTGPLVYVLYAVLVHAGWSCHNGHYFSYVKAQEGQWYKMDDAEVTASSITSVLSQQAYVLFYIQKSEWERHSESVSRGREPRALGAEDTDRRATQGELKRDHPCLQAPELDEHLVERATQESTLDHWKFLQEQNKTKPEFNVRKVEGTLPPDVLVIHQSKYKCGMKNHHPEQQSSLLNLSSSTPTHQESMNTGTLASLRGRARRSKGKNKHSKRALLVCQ
USP30 block: inhibitors of human USP30 deubiquitinase | Ubiquitin carboxyl-terminal hydrolase 30 (Homo sapiens), Q70CQ3 | purified USP30, Ub-rhodamine cleavage fluorescence | inhibition, % at 25 µM | 47,000 tested, 5.3% active | AID 1645860, 2021
Starred values were filed as active, the others as inactive; · = no result shown. The list is not random: actives were taken first. Their share in the collection is about 12%. Cut-off read from the data, not from the text of the source: active = inhibition above about 30%; inactive = the rest.

SMILES | USP8 inh | USP17 inh | USP30 block
COC(=O)c1ccc(NC(=O)c2cccc3c2SCCC3=O)cc1 | 8 | 36* | 4
Cc1cc(O)ccc1NC(=O)CC(NCCc1ccccc1)C(=O)O (stereo unspecified) | 31* | 12 | 6
Cc1ccc(NC(=O)c2cn(-c3cc(N4CCOCC4)ncn3)cn2)cc1F | -41 | 12 | -68
Cc1ccc2nc(-c3cc4ccc(C)c(C)c4[nH]c3=O)c(NC3CCCC3)n2c1 | 3 | 41* | -18
CCCN1CCN(S(=O)(=O)c2cc3n(c2)CCCNC3=O)CC1 | 0 | -25 | ·
O=C(Nc1ccc(Cl)cc1)C1CCCN(c2ncnc3nc[nH]c23)C1 (stereo unspecified) | 28 | 39* | -31
Cn1nc(-c2nc(-c3ccccc3)no2)c2c1CCN(C(=O)C1CC1)C2 | 5 | 42* | 68*
C=C(C)[C@@H]1CC[C@]2(C(=O)O)CC[C@]3(C)[C@H](CC[C@@H]4[C@@]5(C)CC[C@H](O)C(C)(C)[C@@H]5CC[C@]43C)[C@@H]12 | 19 | 31* | 15
Cc1nc(-c2cccc(N3CC(C(=O)NC4CCCC4)CC3=O)c2)no1 (stereo unspecified) | 3 | -2 | -12
CC(=O)N1CC2(CCCCC2)c2cc(C(=O)N(C)C3CCN(C)C3)ccc21 (stereo unspecified) | -39 | 0 | 9
O=C(Nc1ccc(N2CCCCC2)c(F)c1)c1ccccc1F | 3 | 10 | 3
COc1ccc(-c2ccc(NS(=O)(=O)c3ccc(F)cc3)cc2)nn1 | 4 | 9 | 18
CC1Cc2ccccc2N1S(=O)(=O)c1cccc(C(=O)NCc2ccc3c(c2)OCO3)c1 (stereo unspecified) | 39* | 19 | -3
CCOC(=O)Cn1c(=O)n(Cc2ccccc2)c(=O)c2ccccc21 | 2 | -12 | -8
O=C(Nc1ccccc1C(=O)N1CCOCC1)c1ccc([N+](=O)[O-])cc1 | -119 | -28 | -12
Cn1c(=O)n(Cc2ccccn2)c(=O)c2cnc(-c3ccc(Cl)cc3)nc21 | -16 | -1 | -16
O=C(NCc1ccccn1)c1cn(-c2cccc(Cl)c2)nn1 | -1 | 33* | 9
CCc1ccc(C(C(=O)NC2CCCC2)N(Cc2ccc(OC)cc2)C(=O)c2ccco2)cc1 (stereo unspecified) | 0 | 7 | 21
COc1ccc(-c2cc(C(=O)NCC(c3ccc(C)cc3)N3CCCC3)no2)cc1 (stereo unspecified) | -1 | -31 | -99
CC(CCc1ccccc1)NC(=O)COc1ccccc1-c1nnc(-c2ccccc2)o1 (stereo unspecified) | 1 | 31* | 41*
CC(C)CCn1c(N)c(-c2nc3ccccc3[nH]2)c2nc3ccccc3nc21 | 13 | -7 | -95
Cc1ccc(S(=O)(=O)N[C@@H](C(=O)N2CCC(C(=O)N[C@@H](Cc3c[nH]c4ccccc34)C(=O)O)CC2)C(C)C)cc1 | -92 | -46 | -80
O=C(Cn1cnc2scc(-c3ccc4c(c3)CCCC4)c2c1=O)Nc1ccccc1Cl | -36 | -56 | -125
Cc1ccc(-c2n[nH]c3c2C(c2ccccc2F)N(c2ccccc2)C3=O)cc1 (stereo unspecified) | 71* | 69* | 55*
CCc1cccc(NS(=O)(=O)c2cc3n(c2)CCN(C)C3=O)c1 | -2 | · | -20
SMILES | USP8 inh | USP17 inh | USP30 block
O=S(=O)(Cc1ccc(Cl)cc1)c1ncn[nH]1 | -1 | -21 | -14
Cc1noc2nc(C)n(CC(=O)NCC(C)c3ccccc3)c(=O)c12 (stereo unspecified) | 0 | 3 | -3
CCN(C(=O)CSc1nc2ccccc2[nH]1)C1CCCCC1 | -2 | -6 | -7
COc1ccc(C(C)NC(=O)c2cc(NC(C)=O)cc3nc(C)ccc23)cc1 (stereo unspecified) | 58* | 17 | -73
Cc1ccc(S(=O)(=O)N2Cc3ccccc3CC2C(=O)Nc2nc3ccc(S(C)(=O)=O)cc3s2)cc1 (stereo unspecified) | -8 | 5 | -63
O=C(CC1CCCCC1)Nc1cc(F)c2nc(N3CCOCC3)ccc2c1 | 65* | 40* | -63
O=C(CCCn1c(=O)c2ccccc2n(Cc2cc(=O)n3ccccc3n2)c1=O)NCc1ccco1 | -19 | -2 | -4
Oc1cc(OCCN2CCOCC2)ccc1-c1[nH]ncc1-c1ccc(Cl)cc1 | 84* | 24 | -4
Cc1c(-c2noc(-c3ccco3)n2)nnn1Cc1ccccc1 | 2 | 9 | ·
COc1ccc(-c2csc3ncnc(NCCCN4CCOCC4)c23)cc1 | -10 | -4 | 0
CC1(C)CC(NC(=O)c2nc(-c3ccc(F)cc3)no2)CC(C)(C)N1 | 24 | 16 | 34*
O=C(NCC1CCCCC1)c1ccccc1OCc1ccc(Cl)cc1 | 10 | 4 | -1
O=C(COC(=O)c1cccc([N+](=O)[O-])c1)Nc1cccc(Oc2ccccc2)c1 | 2 | 9 | 32*
Cc1cc2c(cc1CCc1cc3c(cc1C)OCO3)OCO2 | -6 | 0 | 0
CC(C)(C)OC(=O)NCC1CCC(C(=O)NCCc2c[nH]c3ccccc23)CC1 (stereo unspecified) | 0 | -3 | 1
CCC(=O)N1CCc2[nH]nc(-c3ccc(Cl)cc3)c2C1 | 0 | -2 | -4
COc1cccc(NC(=O)Cn2cnc3c(cnn3C(C)(C)C)c2=O)c1 | -6 | -7 | -19
CC(C)c1n[nH]c(=O)c2c1nnn2Cc1ccccc1F | 5 | 5 | 34*
N#CC1=C(c2ccc(Oc3ccc(Cl)c(F)c3)cc2)NC(=O)CC1 | -4 | -7 | 0
COc1ccc(C(=O)Nc2nc3n(n2)C(c2ccccc2)CC(=O)N3)cc1 (stereo unspecified) | 76* | 73* | 35*
CCC(C)NC(=O)Cn1c(=O)n(-c2ccccc2)c(=O)c2ccc(C(=O)NCc3ccco3)cc21 (stereo unspecified) | 25 | 16 | 73*
Cc1ncc(-c2ccccn2)c(-c2ccc(CNC(=O)CCN3CCOCC3)cc2)n1 | 12 | 4 | -10
C/C(=C\Cc1c(O)cc(C)c(C=O)c1O)CC[C@@]1(C)[C@H](C)CCC(=O)[C@@H]1C | 13 | 50* | 28
CC(C)c1cc(N2CCCCC2)n2nc(-c3cccnc3)nc2n1 | 4 | -5 | ·
Cc1cc(C)c(S(=O)(=O)NCc2nnnn2-c2ccccc2)c(C)c1 | -11 | 0 | 10
SMILES | USP8 inh | USP17 inh | USP30 block
Cc1cccc(N2CCN(C(=O)COc3ccc4ccccc4c3)CC2)c1C | -6 | -8 | -23
O=C1/C(=C/c2ccccc2)CC/C1=C\c1ccccc1 | 44* | 26 | 17
O=C(NCCc1ccccc1)c1cn2cc(Cl)ccc2n1 | 0 | -1 | 0
CCCOc1ccc(/C=N/NC(=O)c2cc(-c3ccccc3OC)nc3ccccc23)cc1 | -19 | -12 | -14
Cc1ccccc1CNC(=O)c1nnc(C(=O)Nc2ccc(F)cc2)s1 | 6 | 11 | 39*
CCOC(=O)CSc1nnc(-c2cnn(-c3ccccc3)c2N)o1 | 10 | 58* | 21
O=C(Nc1ccccc1N1CCOCC1)C1CCCCN1S(=O)(=O)c1ccccc1 (stereo unspecified) | -12 | -5 | 1
CC1CCN(S(=O)(=O)c2cn(CC(=O)Nc3ccc4c(c3)OCO4)cn2)CC1 | 10 | 3 | 22
CS(=O)(=O)N1CCN(c2ccc(NC(=O)COc3ccccc3)cc2)CC1 | -14 | -8 | 0
CC(C)OC(=O)c1cc2c(ccn2-c2ccc(F)cc2)n1CC(=O)N(Cc1ccccc1)c1ccc(F)cc1 | 3 | -9 | -71
CCN(CC)S(=O)(=O)c1ccc2[nH]cc(C(=O)NCCCN3CCN(Cc4ccccc4)CC3)c(=O)c2c1 | -1 | -14 | -11
O=C(Nc1cccc(C(=O)NC2CC2)c1)c1ccc2c(c1)CC(c1ccccc1)OC2=O (stereo unspecified) | -95 | -12 | 0
Cc1cc(NC(=O)Cn2c(=O)n(CC3CCC(C(=O)NCCc4ccccc4)CC3)c(=O)c3ccccc32)n[nH]1 (stereo unspecified) | 37* | 58* | 45*
Cc1ccc(C)c(S(=O)(=O)N2CCC3(CC2)NC(=O)c2ccccc2N3)c1 | 20 | 59* | 20
